# Reference: PubChem BioAssay (NCATS)
# Results filed as inconclusive are left out. Activity calls are given as the source filed them. Calls come from the whole dose curve; as a rule, active = well fitted cell-killing curve with a large enough effect; inconclusive = small, poorly fitted or top-dose-only effect, or effect the other way; inactive = no such curve, though single readings can be large or run the other way.
# Assay: Viability qHTS for spleen associated tyrosine kinase inhibitor (SYKi) drug resistant MV4-11 cells (AID 1963824); note: nearly all actives have a fitted effect of over 35% in size
# Conditions: SYKi-resistant MV4-11 viability, CellTiter-Glo, 72 h; series mostly up to 45 µM; viability, % of control: at the top concentration
# Procedure, shortened: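 CellTiter-Glo luminescence, read 10 min after reagent addition, reports viability after a 72 hr compound exposure. Cells are an MV4-11 line made resistant to SYK inhibition, seeded at 500 per well onto compound-containing plates.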
# Potency is the fitted concentration of half-maximal effect.
SMILES,"viability, % of control",Potency
COC1C=C(C)C(O)(CO)C2(C)CCCC(C)(C)C12 (centres undefined),81.2% (inactive),–
CCCCC(CC)CN=C(N)NC(N)=NCCCCCCN=C(N)NC(N)=NCC(CC)CCCC (centres undefined),–,2.66 µM (active)
CCN(C)S(=O)(=O)Nc1ccc(F)c(C(=O)c2c[nH]c3ncc(-c4cnc(C5CC5)nc4)cc23)c1F,–,4.68 µM (active)
Nc1ncnc2c1c(I)cn2C1OC(CO)C(O)C1O (centres undefined),–,0.411 µM (active)
COC1OC(OC)C(O)(CCC2(C)C(C)CCC3(C)C2CC(O)C(O)C32CO2)C1O (centres undefined),95.5% [at 17.3 µM] (inactive),–
CS(=O)(=O)Nc1ccc2oc3c(OC(F)F)ccc(C(=O)Nc4c(Cl)cncc4Cl)c3c2c1,–,23.1 µM (active)
COc1ccc(C2(CNC(=O)[C@](C)(Cc3c[nH]c4ccccc34)NC(=O)Nc3ccc([N+](=O)[O-])cc3)CCCCC2)nc1,–,20.6 µM (active)
C=C1CCC2C(C)(C(=O)O)CCCC2(C)C1CC/C(C)=C\CO (centres undefined),71.8% (inactive),–
CCCn1cc2c(nc(NC(=O)Nc3ccc(OC)cc3)n3nc(-c4ccco4)nc23)n1,79.6% (inactive),–
CC/C=C\CC1C(=O)CCC1CC(=O)OC (centres undefined),94.9% (inactive),–
CC1(C)CC23[C@@H]4CC(=O)[C@@H]2COC(=O)[C@@H]3CC[C@H]41,–,1.64 µM (active)
CC1=CC(=O)CC(C)(C)[C@@]1(O)CC[C@@H](C)O[C@@H]1O[C@H](CO)[C@@H](O)[C@H](O)[C@H]1O,83% (inactive),–
CC(C)(CO)c1cc2cc(NC(=O)C3(c4ccc5c(c4)OC(F)(F)O5)CC3)c(F)cc2n1CC(O)CO (centres undefined),–,16.4 µM (active)
Cc1ccccc1-n1c([C@H](C)Nc2nc(N)nc3nc[nH]c23)nc2cccc(C)c2c1=O,–,2.91 µM (active)
O=C1c2ccc(Nc3ccc(F)cc3F)cc2CCc2ccc(OCC(O)CO)cc21 (centres undefined),–,9.2 µM (active)
C[C@@H]1CC[C@]2(C(=O)O)CC[C@]3(C)C(=CCC4[C@@]5(C)C[C@@H](O)[C@@H](O)C(C)(C)C5CC[C@]43C)C2[C@]1(C)O (some centres undefined),–,3.55 µM (active)
N[C@H]1Cc2ccccc2N(O)C1=O,71.7% (inactive),–
Cc1ccn(-c2cc(Cl)ccc2[C@@H](Oc2cc(-c3ccc(C[C@H](N)C(=O)O)cc3)nc(N)n2)C(F)(F)F)n1,–,20.6 µM (active)
O=C1Cc2c([nH]c3ccc(Br)cc23)-c2ccccc2N1,–,5.8 µM (active)
C=CC(=O)N1CCC[C@@H](n2nc(-c3cccc(C(=O)Nc4ccc(C(C)C)c(C)c4)c3)c3c(N)ncnc32)C1,–,2.31 µM (active)
O=S(=O)(Nc1ccc(C(O)(C(F)(F)F)C(F)(F)F)cc1)c1cccs1,–,16.4 µM (active)
CC1CCC2C(C)(C)C(O)CCC2(C)C12Cc1c(O)cc3c(c1O2)CN(C(CCC(N)=O)C(=O)O)C3=O (centres undefined),79.1% [at 17.3 µM] (inactive),–
CN(C)CCCNc1c2ccccc2nc2c1[nH]c1ccccc12,–,0.731 µM (active)
CC(C)=CCC/C(C)=C/COCC1OC(n2ccc(=O)[nH]c2=O)C(O)C1O (centres undefined),–,11.4 µM (active)
Cc1cccc(-c2[nH]ncc2-c2ccnc3ccccc23)n1,–,16.4 µM (active)
CC1=CC2C(CC1OC1OC(CO)C(O)C(O)C1O)C(C)CC(=O)C2C(C)C (centres undefined),86.7% (inactive),–
CC(=O)OC1CC2C3(C)CCC(OC(=O)CC(=O)O)C(C)(C)C3CCC2(C)C2(C)CCC(C3(C)CCC(=O)O3)C12 (centres undefined),–,6.32 µM (active)
CC1(C)C[C@H]2C3=CCC4[C@@]5(C)CC[C@H](O[C@H]6O[C@H](C(=O)O)[C@@H](O)[C@H](O)[C@H]6O[C@H]6O[C@H](CO)[C@@H](O)[C@H](O)[C@H]6O[C@@H]6O[C@H](CO)[C@@H](O)[C@H](O)[C@H]6O)[C@](C)(CO)C5CC[C@@]4(C)[C@]3(C)CC[C@@]2(C)[C@H](O[C@@H]2OC[C@H](O)[C@H](OC3O[C@H](CO)[C@@H](O)[C@H](O)[C@H]3O)[C@H]2O)[C@@H]1O (some centres undefined),93.8% [at 9.25 µM] (inactive),–
COCc1c(Cl)ccc2c1CC[C@H]2c1ncc[nH]1,64.8% (inactive),–
